# High-throughput results: PubChem BioAssay, National Center for Advancing Translational Sciences (NCATS)
# Luc counter: Kinase-Glo luciferase inhibition (counter-screen); Potency, µM (doses to about 38.3 µM), without a hit: at the highest dose activity change, negative = inhibition, most hits filed as inhibitors; Kinase-Glo luciferase, ATP luminescence, 8 min; actives 0.28% (n = 200,000); further: on the % scale 0 is the no-effect control and ±100 the full control effect; nearly all actives have a fitted effect of over 60% in size
#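 Luminescence was the read-out, taken after 8-minute incubation at ambient temperature. Luciferase turned over luciferin with 10 uM ATP in imidazole pH 7.2 buffer containing KCl, MgCl2, Tween 20 and BSA.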
# ELG1 genotox: induces genotoxicity in HEK293T cells with luciferase-tagged ELG1; HEK293T ELG1-luciferase reporter, luminescence, 16 h; Potency, µM (top dose mostly 46 µM), for inactives: top-dose activity change, positive = activation, actives largely listed as activators; actives 1.3% (n = 330,000); AID 504466; further: % of control where 0% means no effect; nearly all actives have a fitted effect of over 60% in size
#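 Reporter readout depends on ELG1 protein level, which increases with genetic stress. After 16 hr compound exposure at 37 °C, luciferase activity was quantified using ONE-Glo.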
# SMN2 splice enh: SMN2 splice variant enhancement. HEK293 SMN2-luciferase splicing reporter, luminescence, 30-36 h. Potency, µM (titrated, usually from 46.1 µM), for inactives: at the highest dose activity change, positive = activation, actives largely listed as activators. actives 2.8% (n = 210,000). AID 1458; further: % of control where 0% means no effect; nearly all actives have a fitted effect of over 55% in size
#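 HEK293 cells carry an SMN2 […]–luciferase reporter in which exon 7 inclusion puts luciferase in frame. Cells were plated 10-12 h before compound addition, then incubated 30-36 h at 37C. ONE-Glo luminescence was read; sodium butyrate at 4.5 mM final served as control.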
# Rab9 prom act: Rab9 promoter activation | Huh7 Rab9 promoter-luciferase reporter, luminescence, 24 h | Potency, µM (highest dose often 9.22 µM), for inactives: top-dose activation, negative = inhibition, most hits filed as activators | actives 2.8% (n = 320,000) | AID 485297; further: % of control where 0% means no effect; nearly all actives have a fitted effect of over 60% in size
#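 Promoter activation is measured as luciferase luminescence in Huh7 cells stably transfected with a Rab9 promoter–luciferase construct, following 24 h compound exposure at 37 °C and 10 min reagent incubation at ambient temperature.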
# FLuc counter: counter-screen for miR-21 project: firefly luciferase inhibitors or activators. P08659. purified FLuc, Km substrates, luminescence inhibition. Potency, µM (highest dose often 57.5 µM), without a hit: top-dose activity change, negative = inhibition, most hits filed as inhibitors. actives 6.9% (n = 360,000). AID 588342;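 further: plate controls were vehicle for no effect and reference inhibitor for full effect; nearly all actives have a fitted effect of over 55% in size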
# Target sequence (P08659 whole entry, looked up): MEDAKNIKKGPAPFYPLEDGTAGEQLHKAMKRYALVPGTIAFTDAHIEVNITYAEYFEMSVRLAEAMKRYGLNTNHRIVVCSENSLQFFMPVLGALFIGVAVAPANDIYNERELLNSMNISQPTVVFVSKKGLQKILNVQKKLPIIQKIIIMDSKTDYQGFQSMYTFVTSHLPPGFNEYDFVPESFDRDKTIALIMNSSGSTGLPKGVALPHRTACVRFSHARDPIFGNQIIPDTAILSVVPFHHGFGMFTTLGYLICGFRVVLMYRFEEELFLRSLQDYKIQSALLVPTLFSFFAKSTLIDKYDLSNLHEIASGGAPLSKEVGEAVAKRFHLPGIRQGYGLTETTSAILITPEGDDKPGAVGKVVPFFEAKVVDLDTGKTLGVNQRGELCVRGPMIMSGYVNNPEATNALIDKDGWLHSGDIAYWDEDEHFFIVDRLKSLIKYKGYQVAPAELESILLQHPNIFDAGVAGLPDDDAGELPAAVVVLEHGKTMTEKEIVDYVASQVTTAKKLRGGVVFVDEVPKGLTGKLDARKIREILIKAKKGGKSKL
#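 Purified P. pyralis luciferase, 10 nM final, with Km-level 10 uM D-luciferin and 10 uM ATP in 50 mM Tris acetate pH 7.5, 10 mM Mg acetate, 0.01% Tween-20, 0.05% BSA; 6-point qHTS titration about 60 µM downward; luminescence read.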
# NPC1 promoter act: NPC1 promoter activation; Huh7 NPC1 promoter luciferase reporter, 24 h; Potency, µM (series often up to 9.22 µM), inactives show at the top dose activation, hits mostly activators; actives 2.4% (n = 320,000); AID 485313; further: % of control where 0% means no effect; nearly all actives have a fitted effect of over 60% in size
#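 Luciferase expression driven by the NPC1 promoter was measured in stably transfected Huh7 cells after a 24 h compound incubation, using a luciferase reagent and a luminescence read.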
# * = called active by the depositor; ? = inconclusive; nt = no result given; ! = not confirmed by another sample; [ ] = remark or other dose. Compounds with a hit are over-represented: about 7.5% of the library has one in this group of screens. The call rests on the fitted dose curve; in most records, active means well fitted curve in the direction sought with a large enough effect; inconclusive means small, poorly fitted or top-dose-only effect, or another doubt; inactive means no such curve, though single readings can be large; an effect the other way counts as inactive or inconclusive. Potency means the concentration at half of the fitted maximal effect.
SMILES,Luc counter,ELG1 genotox,SMN2 splice enh,Rab9 prom act,FLuc counter,NPC1 promoter act
O=C(NC(O)C(=O)c1ccccc1)c1ccccn1 (configuration not stated),nt,0%,nt,-2%,15µM*,-3%
N=c1cc(C2(O)CCCCC2)n2c(nc3ccccc32)s1,9%,0.58µM*,-11%,0.28µM*,0.67µM*,0.28µM*
O=C(NNC(=O)C1C2CCC(C2)C1C(=O)O)c1ccc(Br)o1 (configuration not stated),0%,0%,4%,-4%,-6%,-2%
Cc1ccc(C(=O)Nc2ccc3ccccc3n2)cc1,nt,?,nt,0.63µM*,1.7µM*,3.2µM*
O=C(Nc1ccc2c(c1)OCCO2)C1CC1c1ccccc1 (configuration not stated),-1%,?,11µM*,4µM*,9.5µM*,?
FC(F)Sc1ccc(NC(=S)NC2CCCCC2)cc1,-2%,?,?,?,11µM*,26%
Cc1cc(C)nc(S/C=C/C(=O)c2ccccc2F)n1,nt,?,nt,-11%,1.5µM*,-9%
Cc1ccc2occ(CC(=O)Nc3ccc(Cl)c(C(F)(F)F)c3)c2c1,nt,nt,-26%,nt,3%,nt
CSc1ccccc1OCc1cc(C(=O)NC(C)Cc2cccc(C)n2)no1 (configuration not stated),nt,-10%,nt,?,19µM*,?
COc1ccc(C(=O)Nc2ccc(N3CCOCC3)cc2)cc1OC,?,16%,9%,10%,24µM*,23%
Cc1cc(C)cc(NC(=O)N2CCC(CN3CCCCCC3)CC2)c1,nt,nt,nt,nt,0%,nt
O=C1CCC[C@@H]2CC(NCc3ccc(Cl)c(Cl)c3)C[C@@H]3CCN1[C@H]23 (some centres not stated),1%[39.9 µM],nt,nt,nt,nt,nt
Cc1ccc(-c2cc(C(=O)N3CCN(c4ccccc4)CC3)c3ccccc3n2)cc1C,nt,nt,nt,nt,2.4µM*,nt
O=C(O)C1CCCCC1C(=O)Nc1ccc2c(c1)OCCO2 (configuration not stated),2%,7%,-12%,3%,-8%,2%
CCOC(=O)C1CCCN(C(=O)CN2C(=O)c3ccccc3C2=O)C1 (configuration not stated),-8%,-6%,18%,18%,0%,-1%
Nc1ccc(C(=O)N/N=C\c2cc(N=Nc3cccc4ccccc34)ccc2O)cc1,0%,-7%,-76%,1%,7.6µM*,-7%
COc1ccc(-n2cc(CN[C@H]3CCCCNC3=O)c(-c3cccc(F)c3)n2)cc1,nt,-2%,nt,0%,17µM*,-1%
Cc1cc(C(=O)NC2CCC(C)CC2)c(C)o1 (configuration not stated),nt,5.2µM*,nt,1.8µM*,9.5µM*,1.4µM*
CCC(Oc1ccccc1)C(=O)Nc1ccc(-c2nnc(-c3ccco3)o2)cc1 (configuration not stated),4%,11%,11µM*,?,-12%,?
N#CC1=C(N)Oc2c(oc(CO)cc2=O)C1c1ccsc1 (configuration not stated),3%,-3%,-5%,-3%[1.84 µM],0%,3%
Cn1c(SCC(=O)NC2CC2)nnc1-c1cccs1,nt,26%,nt,4µM*,?,4µM*
CCCCc1ccc(Nc2ncnc3nc[nH]c23)cc1,-4%,8.2µM*,5%,?,11µM*,?
NC1=NS(=O)(=O)NC1c1ccc(F)cc1 (configuration not stated),0%,-10%,4%,1%,-1%,-6%
Cc1ccccc1C(=O)Nc1ccc(NC(=O)c2cccs2)cc1,nt,nt,3.5µM*,nt,?,nt
Cc1cc(C2(c3cc(C)c(O)cc3C)OS(=O)(=O)c3ccccc32)c(C)cc1O,nt,nt,-8%,nt,nt,nt
SMILES,Luc counter,ELG1 genotox,SMN2 splice enh,Rab9 prom act,FLuc counter,NPC1 promoter act
CN(C(=O)c1ccc(COc2ccccc2Cl)o1)c1ccccc1,nt,-1%,nt,-6%,-5%,20%
CCn1c(=O)c(C(=O)Nc2ccc(C)cc2)c(O)c2ccccc21,nt,7%,nt,22%,?,14%
CN(c1ccccc1)S(=O)(=O)c1nnc(NC(=O)C2CCCCC2)s1,nt,2%,nt,3%,0.67µM*!,-2%
Cc1cc(NC(=O)c2cccc(C(=O)Nc3cc(C)on3)n2)no1,0%,-4%,14%,-16%,-2%,0%
COc1ccc2c(c1)CCc1c(C(=O)Nc3ccc(C#N)cc3)noc1-2,nt,nt,18%,nt,-2%,nt
COc1cccc(C(=O)N2CCCCC2CCN2CCCCC2)c1 (configuration not stated),nt,nt,4%,nt,0%,nt
O=C(/C=C/c1ccccc1)OC1CC(O)C2(O)C=CO[C@@H](OC3OC(CO)C(O)C(O)C3O)C12 (some centres not stated),-1%,nt,6%,nt,nt,nt
CCNC(=O)NC(=O)COC(=O)c1ccccc1SCC(=O)NC(=O)NCC,-23%,?,8.9µM*,2.8µM*,5.4µM*,1.6µM*
Cc1ccnc(NC(=O)c2ccc(Cl)c(S(=O)(=O)N3CCCC3)c2)c1,nt,?,nt,?,19µM*,?
COc1ccc(-c2ccc(CCC(=O)O)o2)cc1,-3%,12%,nt,18%,5.4µM*,18%
CCOC(=O)CNC(=O)CSc1nnc(NC(=O)c2ccc(S(=O)(=O)N3CCOCC3)cc2)s1,nt,3%,nt,0%,?,-2%
O=C(CCC(=O)c1cccs1)c1cccs1,-18%,16µM*,nt,0.63µM*,4.8µM*,1.3µM*
COc1ccc(/C=C/C2=NC(=C\N(C)C)/C(=O)O2)cc1,-1%,?,23%,?,21µM*,?
COCC(=O)Nc1nc2ccc(S(C)(=O)=O)cc2s1,-4%,16%,-2%,18%,?,17%
COc1ccc(CCNC(=O)c2sc3cc(C)ccc3c2Cl)cc1,8%,0%,-23%,-2%,5%,0%
C=CCn1c(=O)c(C(=O)Nc2ccccc2C)c(O)c2ccccc21,nt,?,nt,4µM*,?,4µM*
COc1ccc(-n2nc(C(=O)NCC(=O)N3CCCCC3)c3ccccc3c2=O)cc1,nt,1%,nt,11%,3µM*,4%
O=c1oc2ccccc2c(O)c1C=Nc1cccnc1,-7%,-8%,-2%,-12%,9.5µM*,-7%
Clc1ccc(C2=NN=C3COc4ccccc4N3C2)cc1,1%,-4%,-20%,-3%,-18%,-1%
Cc1cc(C)cc(NC(=O)c2ccc(CNc3c(N4CCOCC4)c(=O)c3=O)cc2)c1,0%,1%,-9%,5%,-19%,-2%
COc1ccc(-c2cc(C(=O)N3CCCCCC3)c3ccccc3n2)cc1,nt,-1%,nt,0%,6.7µM*,0%
CC(C)CC(NS(=O)(=O)c1ccc2c(c1)oc(=O)n2C)C(=O)NCCc1ccc(Cl)cc1 (configuration not stated),nt,nt,-1%,nt,1%,nt
Oc1ccccc1-c1cc(-c2cccc(F)c2)n[nH]1,-2%,?,?,14%,5.4µM*,-1%
O=c1c(-c2ccc(Br)cc2)coc2c(CN3CCOCC3)c(O)ccc12,-2%,8%,-9%,-6%,-21%,0%
Cc1cccc(-c2nnc(SCc3cc(=O)c4cccc(Cl)c4[nH]3)n2C)c1,nt,nt,nt,nt,-15%,nt
CCc1ccc(-c2cc(C(=O)N3N=C(C(F)F)CC3(O)C(F)F)c3ccccc3n2)cc1 (configuration not stated),-4%,0%,9%,28%,5.4µM*,21%
